The values below come from PubChem BioAssay.

Structures are written as SMILES. For some of these results: Potency and affinity values are given separately. Activity calls are given as the source filed them.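 The calls were made as follows, unless noted: active = primary screen activator hit with a dose response curve and TRPC4 channel activation at any tested dose; inactive = no activation, no dose response, or not a primary hit.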

In experiment [1] the test system is TRPC4 beta (transient receptor potential cation channel C4), mouse. As to the kind of experiment: activators of mouse TRPC4 channel, confirmation, cell-based, Fluo4 calcium, HEK293 TRPC4beta/mu-opioid, duplicates, 10 µM (AID 2426;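 active = fluorescence ratio normalized to control raised more than 50% in primary screen plus both repeat runs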). Particulars: Fluo4 calcium fluorescence, at 10 µM; stronger effect = higher value.
Experiment [2] concerns transient receptor potential cation channel C4 beta (TRPC4), mouse. As to the kind of experiment: activators of mouse TRPC4 channel, confirmation, cell-based, second round, Fluo4, HEK293 TRPC4beta/mu-opioid, 1 µM (AID 2461;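 active = primary screen active and over 50% activation in each of two duplicate runs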). The note with it: Fluo4 calcium fluorescence, at 1 µM; stronger effect = higher value.
Experiment [3] has as its system TRPC4 (transient receptor potential cation channel C4 beta), mouse. Briefly: positive allosteric modulators of mouse TRPC4, confirmation, cell-based, second round, Fluo-4, HEK293 TRPC4beta/mu-opioid, 1 µM (AID 2554;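 active = primary screen hit whose fluorescence ratio, in both repeats, exceeds the weak agonist control mean by 3 SD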). Particulars: DAMGO EC20, Fluo-4 calcium flux, at 1 µM; stronger effect = higher value.
In experiment [4] the test system is TRPC4 beta (transient receptor potential cation channel C4), mouse. Briefly: positive allosteric modulators of mouse TRPC4, confirmation, cell-based, Fluo-4, HEK293 TRPC4beta/mu-opioid (AID 2555;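 active = primary screen hit whose calcium fluorescence ratio, in both repeats, exceeds the weak agonist control mean by 3 SD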). Particulars: DAMGO EC20, Fluo-4 calcium flux, at 10 µM; stronger effect = higher value. On the technique in general: Calcium flux is commonly read through the fluorescence of an indicator in the cells.

For experiment [5], the target named is Short transient receptor potential channel 4 (Mus musculus) (UniProt Q9QUQ5). As to the kind of experiment: inhibitors of mouse TRPC4 channel, confirmation, cell-based, Fluo4, HEK293 TRPC4beta/mu-opioid (AID 2636;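 active = calcium signal cut by more than 3 SD below the full-agonist control yet still positive, in both repeats and the earlier primary screen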). The note with it: DAMGO, Fluo4 calcium flux, at 10 µM; stronger effect = higher value.
Chain of Short transient receptor potential channel 4 (Mus musculus) (Q9QUQ5 whole entry, looked up): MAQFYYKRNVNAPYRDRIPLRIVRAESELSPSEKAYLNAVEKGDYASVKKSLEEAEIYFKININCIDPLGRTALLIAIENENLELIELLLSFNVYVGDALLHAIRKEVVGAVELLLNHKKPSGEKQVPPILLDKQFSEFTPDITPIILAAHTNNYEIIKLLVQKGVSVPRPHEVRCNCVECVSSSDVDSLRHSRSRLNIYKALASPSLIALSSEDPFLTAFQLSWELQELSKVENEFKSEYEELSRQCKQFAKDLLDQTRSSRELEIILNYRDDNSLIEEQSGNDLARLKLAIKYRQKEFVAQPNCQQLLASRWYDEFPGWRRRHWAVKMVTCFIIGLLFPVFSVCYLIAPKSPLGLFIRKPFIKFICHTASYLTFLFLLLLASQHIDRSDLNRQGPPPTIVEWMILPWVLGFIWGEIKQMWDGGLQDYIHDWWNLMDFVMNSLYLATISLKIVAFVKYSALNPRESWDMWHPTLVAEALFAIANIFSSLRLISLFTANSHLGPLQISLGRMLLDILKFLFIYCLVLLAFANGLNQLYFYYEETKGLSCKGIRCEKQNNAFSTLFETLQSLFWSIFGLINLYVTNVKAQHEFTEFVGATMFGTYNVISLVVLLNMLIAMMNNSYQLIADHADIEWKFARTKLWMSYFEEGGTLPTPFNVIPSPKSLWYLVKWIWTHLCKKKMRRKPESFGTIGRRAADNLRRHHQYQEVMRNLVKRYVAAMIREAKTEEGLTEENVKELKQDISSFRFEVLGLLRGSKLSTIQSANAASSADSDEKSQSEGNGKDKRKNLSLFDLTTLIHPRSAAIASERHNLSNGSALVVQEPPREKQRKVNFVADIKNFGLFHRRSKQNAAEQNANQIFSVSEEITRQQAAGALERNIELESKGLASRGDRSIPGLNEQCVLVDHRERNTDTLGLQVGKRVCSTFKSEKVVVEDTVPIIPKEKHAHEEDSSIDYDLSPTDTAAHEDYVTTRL
Experiment [6] shares this target. As to the kind of experiment: inhibitors of mouse TRPC4 channel, confirmation, cell-based, second round, Fluo4, HEK293 TRPC4beta/mu-opioid, 1 µM (AID 2637;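 active = calcium signal ratio cut to more than 3 SD under the fully stimulated control mean yet still positive, in both repeats and the primary screen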). The note with it: Fluo4 calcium flux, DAMGO, at 1 µM; stronger effect = higher value.
For experiment [7] the target is unchanged. As to the kind of experiment: mouse TRPC4 channel activators, dose response, cell-based, HEK293 TRPC4/mu-opioid, Fluo-4 calcium (AID 434937).
For experiment [8] the target is unchanged. Briefly: TRPC4 positive allosteric modulators, dose response, cell-based, HEK293 TRPC4/mu-opioid, Fluo-4 calcium, EC20 DAMGO (AID 434941;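 active = earlier screen potentiator hit that boosts the TRPC4 ion channel at some dose, with a dose response; inactive = no potentiation, no dose response, or not a prior hit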;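 also: calcium entry triggered by an EC20 dose of DAMGO at the co-expressed mu-opioid receptor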).
The target is the same in experiment [9]. As to the kind of experiment: mouse TRPC4 channel inhibitors, dose response, cell-based, HEK293 TRPC4/mu-opioid, Fluo-4 calcium (AID 434942;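 active = primary screen inhibitor hit that blocks the TRPC4 channel at some tested dose, yielding a dose curve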).
Experiment [10] has as its target Short transient receptor potential channel 6 (Mus musculus) (UniProt Q61143). Briefly: inhibition of mouse TRPC6 channel, confirmation, selectivity assay for TRPC4 inhibitor project, cell-based, HEK293, membrane potential dye, duplicate (AID 434948;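 active = active in primary screen and both duplicates, each dropping signal beyond three positive-control SD with fluorescence still positive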). Particulars: HEK293 TRPC6, membrane potential dye fluorescence, at 10 µM, stimulated with maximal-effect acetylcholine; stronger effect = higher value.

Experiment [11] shares this target. Briefly: activation of mouse TRPC6 channel, confirmation, selectivity assay for TRPC4 activator project, cell-based, HEK293, membrane potential dye, duplicate (AID 434950;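 active = membrane potential signal rise above negative control mean plus 3 SD in both duplicates, also active in the earlier TRPC4 screen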;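 as to activation: 0% = buffer only wells and 100% = acetylcholine maximal-effect wells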). Particulars: HEK293 TRPC6, membrane potential fluorescence, at 10 µM; stronger effect = higher value.
Experiment [12] shares this target. As to the kind of experiment: TRPC6 potentiation by TRPC4 potentiator hits, confirmation, selectivity assay for TRPC4 potentiator project, HEK293 cells, membrane potential dye, duplicate (AID 434952;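 active = compound raising the membrane signal above positive-control mean plus 3 SD in both repeats, and a primary screen hit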). The note with it: HEK293 TRPC6, membrane potential dye fluorescence, at 10 µM, maximal acetylcholine added after compound; stronger effect = higher value.
Experiment [13] has as its target Short transient receptor potential channel 4 (Mus musculus) (UniProt Q9QUQ5). Briefly: calcium flux activators in TRPC4/5HT1a cells, counter-screen for TRPC4 activator project, cell-based, second counter screen, HEK293 TRPC4/5HT1a, Fluo-4 (AID 434977;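 active = calcium signal rise above buffer-control mean plus 5 SD in both duplicates, and also a hit in the primary screen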). Particulars: Fluo-4 calcium flux, at 10 µM; stronger effect = higher value.
Experiment [14] is described as follows: calcium flux inhibitors in TRPC4/5HT1a cells, confirmation, counter-screen for TRPC4 inhibitor project, cell-based, second counter screen, HEK293 TRPC4/5HT1a, Fluo-4 (AID 434978;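 active = primary screen active whose calcium signal fell more than 3 SD beyond the full-serotonin control mean in both duplicate plates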;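 also: serotonin given first at submaximal then at maximal dose after compound preincubation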). Particulars: Fluo-4 calcium flux, at 10 µM, serotonin added to trigger calcium flux; stronger effect = higher value.
The subject of experiment [15] is TRPC4 (mouse), co-expressed with 5HT1a in HEK293. Briefly: calcium flux potentiators in TRPC4/5HT1a cells, confirmation, counter-screen for TRPC4 potentiator project, cell-based, second counter screen, HEK293 TRPC4/5HT1a, Fluo-4 (AID 434979;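 active = signal rise over 3 SD above mean of control wells given weak agonist, in both repeats and first screen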). Particulars: Fluo-4 calcium flux, at 10 µM, serotonin added at its EC20 dose; stronger effect = higher value.
The nature of experiment [16]: calcium flux activation in mu-opioid HEK293 cells, confirmation, counter-screen for TRPC4 activator project, cell-based, HEK293 mu-opioid receptor line (AID 449723;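 active = hit in primary screen, with calcium signal over 5 SD above buffer well mean in both duplicates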;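 also: counter screen cells carry the mu-opioid receptor alone and lack TRPC4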). The note with it: Fluo-4 calcium fluorescence, at 10 µM; stronger effect = higher value.
Experiment [17] in a line: calcium flux enhancement in mu-opioid HEK293 cells, confirmation, counter-screen for TRPC4 allosteric potentiator project, cell-based, HEK293 mu-opioid receptor line (AID 449724;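 active = calcium signal rise more than 3 SD above the low-dose agonist control mean, in both duplicate plates and the primary screen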;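 also: HEK293 cells carrying mu-opioid receptor only with no TRPC4 channel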). Particulars: Fluo-4 calcium flux, at 10 µM, compound added before EC20 DAMGO stimulus; stronger effect = higher value.

Chain of Short transient receptor potential channel 6 (Mus musculus) (Q61143 whole entry, looked up): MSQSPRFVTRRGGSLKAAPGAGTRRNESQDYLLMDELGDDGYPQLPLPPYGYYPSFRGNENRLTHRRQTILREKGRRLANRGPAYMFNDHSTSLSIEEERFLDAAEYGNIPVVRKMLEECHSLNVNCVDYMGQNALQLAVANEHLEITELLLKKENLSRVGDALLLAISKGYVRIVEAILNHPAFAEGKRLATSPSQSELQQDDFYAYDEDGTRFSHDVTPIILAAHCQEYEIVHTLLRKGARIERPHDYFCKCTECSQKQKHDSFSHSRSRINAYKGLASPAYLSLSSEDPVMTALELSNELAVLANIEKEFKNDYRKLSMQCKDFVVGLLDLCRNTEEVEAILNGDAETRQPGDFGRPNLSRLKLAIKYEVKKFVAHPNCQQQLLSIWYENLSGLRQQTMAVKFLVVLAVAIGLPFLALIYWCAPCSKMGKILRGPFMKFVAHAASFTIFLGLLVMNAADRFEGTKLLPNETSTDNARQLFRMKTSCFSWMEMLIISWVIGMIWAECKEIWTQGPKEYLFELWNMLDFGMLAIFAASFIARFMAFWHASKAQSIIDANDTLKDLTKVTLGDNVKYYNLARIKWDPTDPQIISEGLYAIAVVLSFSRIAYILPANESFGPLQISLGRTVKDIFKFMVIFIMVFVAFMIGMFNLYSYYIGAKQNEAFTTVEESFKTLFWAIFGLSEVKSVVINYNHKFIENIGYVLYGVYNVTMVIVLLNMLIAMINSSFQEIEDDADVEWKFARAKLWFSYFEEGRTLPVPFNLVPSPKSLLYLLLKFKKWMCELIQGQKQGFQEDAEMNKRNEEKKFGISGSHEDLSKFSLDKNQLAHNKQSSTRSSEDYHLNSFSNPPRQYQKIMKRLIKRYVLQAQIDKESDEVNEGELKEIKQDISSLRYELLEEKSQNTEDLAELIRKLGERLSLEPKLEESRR

In the case of `CCOCCCNCc1ccc(OCc2ccccc2Cl)cc1`, the outcome in [1], in [2], in experiment [3], in experiment [4], in experiment [5] and in experiment [6] was inactive. Also, the outcome in [7], in [8], in experiment [9], in experiment [10], in [11] and in experiment [12] was inactive. For the same compound, the outcome in [13], in experiment [14], in experiment [15], in [16] and in experiment [17] was inactive.
Regarding `CCCCN(C)CCNC(=O)C1CCCN(S(=O)(=O)c2cccc3nsnc23)C1` (stereo not drawn), the outcome in experiment [1], in experiment [2], in experiment [4], in experiment [5], in experiment [6] and in experiment [7] was inactive. Also, the outcome in experiment [8], in experiment [9], in experiment [10], in experiment [11], in experiment [12] and in [13] was inactive. The outcome in [14], in [16] and in experiment [17] was inactive. The potentiation in experiment [3] was 11% (active); in experiment [15], 7.12% (active).
For `CN(C)C(CNC(=O)c1ccc(S(=O)(=O)NCc2ccco2)cc1)c1ccccc1` (stereo not drawn), the outcome in experiment [1], in [2], in experiment [3], in [4], in [5] and in experiment [6] was inactive. The result in experiment [7], in experiment [8], in [9], in experiment [10], in [11] and in experiment [12] was inactive. The outcome in experiment [13], in experiment [14], in experiment [15], in [16] and in experiment [17] was inactive.
Regarding `COc1cccc(OCCOCCNCCO)c1`, the result in experiment [1], in experiment [2], in experiment [3], in experiment [4], in experiment [5] and in experiment [6] was inactive. Also, the outcome in [7], in experiment [8], in experiment [9], in experiment [10], in experiment [12] and in experiment [13] was inactive. Moreover, the outcome in [14], in experiment [15], in experiment [16] and in experiment [17] was inactive. Also, in experiment [11], the activation is 33.5% (active).
Turning to `Cn1c(=O)c2c(nc(SCCN3CCCCC3)n2Cc2ccccc2)n(C)c1=O`, the result in [1], in experiment [2], in [3], in [5], in [6] and in experiment [7] was inactive. Further, the outcome in experiment [8], in experiment [9], in experiment [10], in experiment [11], in [12] and in [13] was inactive. The outcome in [14], in experiment [16] and in [17] was inactive. For the same compound, the potentiation in experiment [4] was 36% (active); in experiment [15] it was 50.5% (active).
Turning to `Cc1ccc(C)c2[nH]c(=O)c(C(c3nnnn3C3CCCC3)N3CCOCC3)cc12` (stereo not drawn), the outcome in experiment [1], in experiment [2], in experiment [3], in experiment [4], in [5] and in experiment [6] was inactive. Besides, the outcome in [7], in experiment [8], in experiment [9], in experiment [10], in experiment [11] and in [12] was inactive. For the same compound, the outcome in experiment [13], in [14], in experiment [15], in experiment [16] and in [17] was inactive.
`Cc1cc(Cl)ccc1OC(C)C(=O)Nc1ccccc1N1CCOCC1` (stereo not drawn): the result in [1], in [2], in experiment [3], in experiment [5], in [6] and in experiment [7] was inactive. For the same compound, the outcome in experiment [8], in experiment [9], in experiment [10], in experiment [11], in experiment [12] and in experiment [13] was inactive. For the same compound, the outcome in experiment [14], in experiment [15] and in experiment [16] was inactive. For the same compound, in experiment [4], the potentiation is 25% (active). Further, in [17], the activation was 1140% (active).
On to `CN(CC(=O)Nc1sc2c(c1C#N)CCCCC2)Cc1nc2ccccc2c(=O)[nH]1`, for which the outcome in [1], in experiment [2], in [3], in [4], in [5] and in experiment [6] was inactive. Further, the outcome in experiment [7], in [8], in experiment [9], in experiment [10], in experiment [11] and in experiment [12] was inactive. Besides, the result in experiment [13], in [14], in experiment [15], in experiment [16] and in experiment [17] was inactive.
In the case of `Cc1cc(Nc2ccc3c(c2)OCCO3)c2ccccc2n1`, the outcome in [1], in experiment [2], in experiment [3], in experiment [4], in experiment [5] and in experiment [6] was inactive. Also, the outcome in experiment [7], in [8], in experiment [9], in experiment [10], in experiment [11] and in [12] was inactive. The outcome in experiment [13], in experiment [14], in experiment [15], in [16] and in experiment [17] was inactive.
Take `O=C(NCCCN1CCN(CCCNC(=O)c2cccc(Cl)c2)CC1)c1cccc(Cl)c1`: the outcome in experiment [1], in experiment [2], in [4], in experiment [5], in experiment [6] and in [7] was inactive. Also, the result in experiment [8], in [9], in [10], in [11], in experiment [12] and in experiment [13] was inactive. Moreover, the outcome in experiment [14], in experiment [16] and in [17] was inactive. Moreover, the potentiation was 22% (active) in experiment [3] and 11.3% (active) in [15].
Regarding `O=C(NCc1cccs1)C12CC3CC(CC(C3)C1)C2`, the outcome in [1], in experiment [2], in experiment [3], in experiment [4], in [5] and in [6] was inactive. The result in experiment [7], in experiment [8], in experiment [9], in experiment [10], in [11] and in [12] was inactive. Moreover, the outcome in experiment [13], in [14], in experiment [15], in [16] and in experiment [17] was inactive.
As to `CC(Sc1nc2sc3c(c2c(=O)n1-c1ccccc1)CCCC3)C(=O)O` (stereo not drawn), the outcome in [1], in experiment [2], in experiment [3], in [5], in experiment [6] and in [7] was inactive. The result in experiment [8], in experiment [9], in [10], in experiment [11], in experiment [12] and in [13] was inactive. Further, the outcome in experiment [14], in experiment [16] and in experiment [17] was inactive. Moreover, the results for the potentiation in [4] and in experiment [15] were 12% (active) and 22.2% (active), respectively.
Consider `CCCC(=O)N/C(N)=N/c1nc(C)c2ccccc2n1`, for which the outcome in experiment [1], in [2], in [4], in [5], in experiment [6] and in experiment [7] was inactive. In addition, the outcome in [8], in experiment [9], in experiment [10], in experiment [11], in [12] and in experiment [13] was inactive. Moreover, the outcome in experiment [14], in [16] and in experiment [17] was inactive. The values for the potentiation in [3] and in experiment [15] were 9% (active) and 10% (active), respectively.
On to `NN=C1c2cc([N+](=O)[O-])ccc2-c2ccc([N+](=O)[O-])cc21`, for which the result in experiment [1], in experiment [2], in experiment [3], in experiment [4], in experiment [5] and in experiment [6] was inactive. Further, the result in experiment [7], in [8], in [9], in experiment [10], in [11] and in experiment [12] was inactive. Besides, the outcome in experiment [13], in experiment [14], in experiment [15], in experiment [16] and in experiment [17] was inactive.
